# Assay results: PubChem BioAssay AID1529 (NMMLSC, 2009)
# Hit rate of the full screen: of about 290,000 compounds, about 4,200 (1.4%) were called active.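 The calls were made as follows: active = binding response more than 3 SD above or below the average of its plate-row segment, actives on both sides; inconclusive = wells at one plate position flagged as instrument error; inactive = the rest.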 This excerpt belongs to a sample that is enriched for actives.
# Target: Mitogen-activated protein kinase kinase kinase 3 (Homo sapiens) (UniProt Q99759)
# Sequence (Q99759 whole entry, looked up): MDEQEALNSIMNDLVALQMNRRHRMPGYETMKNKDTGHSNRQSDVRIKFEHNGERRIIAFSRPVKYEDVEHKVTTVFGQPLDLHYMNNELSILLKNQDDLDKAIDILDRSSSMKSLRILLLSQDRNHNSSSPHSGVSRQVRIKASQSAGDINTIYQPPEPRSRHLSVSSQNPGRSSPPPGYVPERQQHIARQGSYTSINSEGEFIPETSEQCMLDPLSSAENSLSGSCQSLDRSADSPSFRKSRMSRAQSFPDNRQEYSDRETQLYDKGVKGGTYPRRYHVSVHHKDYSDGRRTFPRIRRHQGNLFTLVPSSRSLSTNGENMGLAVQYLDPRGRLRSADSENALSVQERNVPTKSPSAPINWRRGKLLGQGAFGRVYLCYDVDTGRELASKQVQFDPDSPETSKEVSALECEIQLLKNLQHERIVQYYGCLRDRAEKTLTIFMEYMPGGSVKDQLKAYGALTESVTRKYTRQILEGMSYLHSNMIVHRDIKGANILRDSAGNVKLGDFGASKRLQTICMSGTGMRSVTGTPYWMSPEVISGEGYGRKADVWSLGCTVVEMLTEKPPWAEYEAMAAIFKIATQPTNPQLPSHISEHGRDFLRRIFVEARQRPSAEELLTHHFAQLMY
# Assay: compounds raising or lowering MEK5 association with MEKK3 PB1 – biochemical, wildtype MEKK3, multiplex bead flow cytometry, Alexa488-MEK5, primary screen (AID 1529);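 also: Alexa488 bead fluorescence after subtracting the streptavidin-only scavenger bead signal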
# Details: bead-based flow cytometry, Alexa488-MEK5 binding to MEKK3; at 10 µM; actives lie on both sides; 0 = blocked by unlabeled MEK5, 100 = vehicle
row,Structure (SMILES),binding response (% of control)
1,CCC(=O)N1c2ccccc2NC2=C(C(=O)CCC2)C1c1ccco1 (stereo not given),94% (inactive)
2,CO/N=C(\N)c1ccc([N+](=O)[O-])cc1,98% (inactive)
3,O=C(c1ccc(CS(=O)(=O)c2ccccc2)o1)N1CCN(c2ccccc2)CC1,102% (inactive)
4,COc1ccc(CNC(=O)C2CCN(S(=O)(=O)c3ccc(SC)cc3)CC2)cc1,101% (inactive)
5,CCOC(=O)c1cc(S(=O)(=O)NCCc2ccc(OC)c(OC)c2)cn1C,100% (inactive)
6,CC(=O)c1cccc(NC(=S)N2CCN(S(C)(=O)=O)CC2)c1,102% (inactive)
7,O=C(N/N=C/c1ccc(OCc2ccccc2)cc1)c1ccc(O)cc1,119% (inactive)
8,COc1ccc(N2CCN(C(=O)CN3C(=O)COc4ccccc43)CC2)cc1,101% (inactive)
9,COc1ccc(/C=C2\SC(=O)N(CCC(=O)NCCCn3ccnc3)C2=O)cc1,100% (inactive)
10,CCCn1nnnc1NCc1ccc(OC)cc1,111% (inactive)
11,OCc1ccc(OCCCOc2cccc3cccnc23)cc1,106% (inactive)
12,COc1cccc(Nc2ncccc2C(=O)O)c1,3% [inhibitor] (active)
13,CC1CCCN(CC(=O)Nc2cc(Cl)ccc2Oc2ccccc2)C1 (stereo not given),107% (inactive)
14,CC(=O)N(C)c1ccc(NC(=O)C(F)(F)F)cc1,2% [inhibitor] (active)
15,O=C(NCc1ccccc1Cl)c1csc2c1CCCCC2,96% (inactive)
16,O=C(N/N=C/c1ccccc1O)/C(=C/c1ccccc1)CCO,108% (inactive)
17,COc1ccc(C(=O)Cc2cnn(-c3ccccc3)c2)c(O)c1,101% (inactive)
18,O=C(NCc1ccco1)c1ccc(Cn2c(=O)c3sccc3n(Cc3ccc(F)cc3)c2=O)cc1,115% (inactive)
19,C/C(=N\NC(=O)Cc1ccc(F)cc1)c1ccc(F)cc1,98% (inactive)
20,CCOC(=O)C1CCN(C(=O)c2ccccc2N(C)S(=O)(=O)c2ccccc2)CC1,105% (inactive)
21,CC1(OC(=O)C2CCCC2)C(=O)C=C2C=C(c3ccc(C#N)cc3)OC=C2C1=O (stereo not given),94% (inactive)
22,COc1cccc(NC(=S)NCCCN2CCOCC2)c1,140% (active)
23,COc1ccc2c(c1)C(=C(C#N)C#N)C(=O)N2CCc1ccccc1,96% (inactive)
24,Cc1cc(C)nc(NS(=O)(=O)c2ccc(N3C(=O)C4CCCCC4C3=O)cc2)n1 (stereo not given),101% (inactive)

row,Structure (SMILES),binding response (% of control)
1,CC(CN1CCOCC1)OC(=O)c1ccc(C(C)(C)C)cc1 (stereo not given),106% (inactive)
2,CCc1nnc(NC(=O)c2c(O)c3c([nH]c2=O)CCCC3)s1,105% (inactive)
3,Cc1ccc(NC(=O)CSc2nn3c(=O)c(C)nnc3s2)cc1Cl,88% (inactive)
4,COC(=O)[C@@H]1CC(O)CN1C(=O)C12CC3CC(CC(C3)C1)C2 (stereo not given in full),96% (inactive)
5,O=C(c1ccc(Br)o1)N(c1ccccn1)C1CCCCC1,131% (active)
6,Cn1c(SCc2nc3ccccc3s2)nnc1-c1ccc2c(c1)OCO2,19% [inhibitor] (active)
7,CC(C)C(=O)N1c2ccccc2NC2=C(C(=O)CCC2)C1c1ccc(N(C)C)cc1 (stereo not given),129% (active)
8,CC(C)CC(=O)NC(=S)Nc1ccc(F)cc1F,117% (inactive)
9,CCOC(=O)c1c(-c2ccccc2)oc2cc(Br)c(O)c(C=O)c12,98% (inactive)
10,COC(=O)c1ccc(C(=O)OC)c(NC(=S)N2CCN(c3ccc(F)cc3)CC2)c1,97% (inactive)
11,Cc1ccc(CNC(=O)Cn2c(=O)c3sccc3n(Cc3cccc([N+](=O)[O-])c3)c2=O)cc1,141% (active)
12,Cc1ccc(-c2nc(-c3ccncc3)no2)c(C)c1,102% (inactive)
13,COc1ccc(/C=N/N=C2/C(=O)Nc3ccccc32)cc1O,100% (inactive)
14,CCC/C(O)=C1\C(=O)CC(C)(C)CC1=Nc1ccccc1OC,102% (inactive)
15,Cc1cccc(Nc2nc(NCCO)nc(N3CCCC3)n2)c1,106% (inactive)
16,O=C(CN(C(=O)c1nsc(Cl)c1Cl)c1cccc(F)c1)NC1CCCC1,99% (inactive)
17,CC(NC(=O)c1cc2cc(Cl)ccc2oc1=N)c1ccccc1 (stereo not given),100% (inactive)
18,CCNC(=O)c1cnn(-c2ccccc2)c1-c1ccccc1,103% (inactive)
19,COCCOC(=O)C1=C(C)Nc2nc(C)nn2C1c1ccccc1 (stereo not given),97% (inactive)
20,COC(=O)c1nc2n(n1)C(c1ccc([N+](=O)[O-])cc1)C(C(=O)Nc1ccc(Cl)cc1)=C(C)N2 (stereo not given),139% (active)
21,CCN(CC)CCOCCOc1ccc(Cl)c2ccccc12,3% [inhibitor] (active)
22,COc1ccc(Cl)cc1NC(=O)CNc1ccccc1F,104% (inactive)
23,CCOCCCN(C)C1CCN(C(=O)c2oc3ccccc3c2NC(=O)COc2cccc(C)c2)CC1,105% (inactive)
24,O=C(Nc1cccc2ncccc12)c1ccc(-c2ccc(Cl)cc2Cl)o1,102% (inactive)

row,Structure (SMILES),binding response (% of control)
1,CC(C)CC(=O)NC(=S)Nc1cc(C(=O)O)ccc1Cl,132% (active)
2,CCOC(=O)Cn1c(O)c(N=NC(=O)CNC(=O)Cc2ccccc2)c2ccccc21,99% (inactive)
3,O=C(CN(c1cc(C(F)(F)F)ccc1Cl)S(=O)(=O)c1ccccc1)NCc1cccnc1,101% (inactive)
4,COc1cccc(C(C(=O)NC2CCCC2)N(C(=O)c2ccco2)c2cccc(C(C)=O)c2)c1OC (stereo not given),98% (inactive)
5,COc1ccc(C(=O)NCC(=O)N/N=C/c2ccc([N+](=O)[O-])s2)cc1OC,102% (inactive)
6,COc1ccc(S(=O)(=O)N2CN(CCc3ccc(OC)c(OC)c3)c3nc4ccccc4nc32)cc1,64% [inhibitor] (active)
7,COc1cc2c(cc1OC)CN(C(=O)c1cc(S(=O)(=O)N3CCCCC3)ccc1Cl)CC2,101% (inactive)
8,O=C(c1cccs1)N(C(=O)c1cccs1)c1ccccn1,94% (inactive)
9,COc1ccc(/C=C/c2c(-c3cccc(C)c3)oc3ccc(-c4ccc5c(c4)OCO5)cc23)cc1,94% (inactive)
10,Cc1cc(C)cc(C(=O)NC(=S)Nc2ccc3[nH]c(=O)[nH]c3c2)c1,105% (inactive)
11,COC(C[C@@H]1O[C@@H]1C(=O)[C@@H](C)OCc1ccccc1)OC,102% (inactive)
12,COc1ccc(C(CNC(=O)COc2ccccc2OC)N2CCCCC2)cc1 (stereo not given),100% (inactive)
13,COc1cccc(CNC(=O)CCC2CCCN(C(=O)c3ccc(F)c(Cl)c3)C2)c1 (stereo not given),99% (inactive)
14,CNC[C@H](CC1CCCCC1)NC[C@H](NCCC1CCCC1)[C@H](C)O,102% (inactive)
15,COc1cc2c(cc1OC)CN(C(=O)c1ccc(S(=O)(=O)N3CCCCCC3)cc1)CC2,132% (active)
16,CCOC(=O)c1cn[nH]c1NC(=S)Nc1ccccc1,93% (inactive)
17,CC(C)C(C)NC(=O)COc1ncnc2ccccc12 (stereo not given),106% (inactive)
18,CCOC(=O)c1ccc(CS(=O)c2ccc(Cl)cc2)o1 (stereo not given),100% (inactive)
19,COc1ccc(CNc2nnnn2C)cc1,51% [inhibitor] (active)
20,Cc1ncc(CC(=O)n2cc(C(=O)c3cc(Cl)ccc3O)cn2)s1,109% (inactive)
21,Cc1cccnc1NC(=O)Cn1c(=O)oc2ccccc21,103% (inactive)
22,c1ccc(-c2cc(N3CCCCC3)c3ccccc3n2)cc1,100% (inactive)
23,COC(=O)Cn1cnc2scc(-c3ccc(C)c(C)c3)c2c1=O,105% (inactive)
24,CCOc1ccccc1C1C(C(=O)OC)=CN(C)C=C1C(=O)OC,102% (inactive)

row,Structure (SMILES),binding response (% of control)
1,CCO[C@H]1OC(C(=O)N2CCOCC2)=C[C@@H](c2ccc3c(c2)OCO3)[C@@H]1CCCO,81% [inhibitor] (active)
2,O=C(CSc1nc(-c2ccccc2)cs1)Nc1cccc([N+](=O)[O-])c1,103% (inactive)
3,N=C1/C(=C/c2cccn2-c2cccc([N+](=O)[O-])c2)C(=O)N=C2SC=CN12,135% (active)
4,Cc1ccc(CNC(=O)C2CCCN2S(=O)(=O)c2ccc3c(c2)C(C)(C)C(=O)N3C)cc1 (stereo not given),104% (inactive)
5,Cc1ccccc1N1CCN(C2CCCN(C(=O)c3ocnc3C)C2)CC1 (stereo not given),106% (inactive)
6,O=[N+]([O-])c1ccccc1NCc1ccccc1Cl,66% (inactive)
7,CCn1c(NC(=O)c2ccccc2)c(-c2cccs2)c(=O)c2ccccc21,82% [inhibitor] (active)
8,CCNC(=O)CSc1nc(-c2ccccc2)cs1,132% (active)
9,COc1ccc(C2CC(=O)Nc3cc(C)c(C)cc32)c(OC)c1OC (stereo not given),0% [inhibitor] (active)
10,CCn1cc(CN2CCC(C(=O)Nc3cccc(-c4cccc(Cl)c4)c3)CC2)c(C)n1,107% (inactive)
11,Cc1cc(C)nc(-n2nc(C)cc2NC(=O)c2ccc(F)cc2F)n1,105% (inactive)
12,COc1ccc(CNC(=O)CN(Cc2ccccc2Cl)C(=O)c2csnn2)cc1,104% (inactive)
13,CCC(C)NC(=O)C1c2ccccc2Oc2ccccc21 (stereo not given),71% (inactive)
14,N/C(=N\OS(=O)(=O)c1cccc([N+](=O)[O-])c1)c1ccncc1,145% (active)
15,C(=N\N1CCN(c2ccccn2)CC1)/C1=C(N2CCOCC2)C(=C/c2ccccc2)/CC1,102% (inactive)
16,COc1ccc(NCCc2ccccn2)cc1,108% (inactive)
17,O=C(CCN1C(=O)[C@@H]2Cc3ccccc3CN2C1=O)NCCc1ccccc1,99% (inactive)
18,CN(CC(=O)Nc1ccc(F)cc1)C(=O)c1ccc(-c2ccc(Cl)cc2)o1,105% (inactive)
19,Cc1ccnc(N2CCCC(C(=O)NC3CC3)C2)n1 (stereo not given),100% (inactive)
20,CCOC(=O)N1CCN(CCC(=O)Nc2cc(OC)ccc2OC)CC1,96% (inactive)
21,C/C(=N\Nc1ncc(Cl)cc1Cl)c1cccs1,103% (inactive)
22,CCOC(=O)CN(C)S(=O)(=O)c1ccc(-c2cc(C(=O)OC)sc2C(F)(F)F)cc1,129% (active)
23,COc1ccc(C(=O)C[n+]2ccc(N)c(C)c2C)cc1,92% (inactive)
